Each structure is given as a SMILES string.

Experiment [1] addresses T1, Aspartate--tRNA(Asp/Asn) ligase (Mycobacterium tuberculosis (strain ATCC 25618 / H37Rv)) (UniProt P9WFW3).
T1 sequence (whole entry): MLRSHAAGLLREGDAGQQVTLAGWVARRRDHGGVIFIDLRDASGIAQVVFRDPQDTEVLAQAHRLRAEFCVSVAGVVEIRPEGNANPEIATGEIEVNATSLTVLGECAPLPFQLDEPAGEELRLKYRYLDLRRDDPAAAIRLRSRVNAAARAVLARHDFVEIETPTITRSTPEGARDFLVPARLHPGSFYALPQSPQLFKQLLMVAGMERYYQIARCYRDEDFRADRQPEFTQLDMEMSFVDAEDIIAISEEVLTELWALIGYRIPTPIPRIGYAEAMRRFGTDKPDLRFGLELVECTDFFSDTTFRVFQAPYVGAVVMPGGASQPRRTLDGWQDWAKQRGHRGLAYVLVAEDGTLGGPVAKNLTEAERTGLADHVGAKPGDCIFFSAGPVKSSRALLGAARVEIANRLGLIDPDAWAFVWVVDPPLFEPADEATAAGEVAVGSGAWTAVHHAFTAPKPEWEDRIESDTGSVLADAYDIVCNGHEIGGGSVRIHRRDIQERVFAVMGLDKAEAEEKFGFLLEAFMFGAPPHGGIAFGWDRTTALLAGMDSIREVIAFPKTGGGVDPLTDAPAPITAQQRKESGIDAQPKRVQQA
Put plainly: Assay for Asp RNA synthetase-1 from Mycobacterium tuberculosis. As to conditions: 30 µM. Set-up: scale not given: direction of the effect not stated beside the values. Format: functional.

The target of experiment [2] is Shiga toxin 2 (Escherichia coli O157:H7) (UniProt P09385+P09386). Put plainly: E. coli 0.157:H7 Shiga Toxin SOP - stx2 screening assay. Format: functional. Set-up: scale not given: direction of the effect not stated beside the values. As to conditions: 30 µM.

With `NC(=O)c1ccc2c(c1)nc1n2CCN(Cc2ccccc2)C1`, the Percent Effect in experiment [1] was 3.29%; in experiment [2] it was -9.11%.
As for `O=C(CC1CCCO1)NCc1ccccc1Cn1cncn1` (stereo not given), the figures for the Percent Effect in experiment [1] and in experiment [2] were -3.17% and 31.5%, respectively.
On to `Cc1cc(CN(C)C2CCCN(Cc3noc(C4CC4)n3)C2)no1` (stereo not given), for which the values for the Percent Effect in experiment [1] and in experiment [2] were 1.66% and 28%, respectively.
As for `CCOc1ncccc1C(=O)N(C)Cc1ncc(C)c(OC)c1C`, the Percent Effect is -0.375% in experiment [1] and 19.7% in experiment [2].
In the case of `CC(NC(=O)CCCOc1ccccc1Cl)c1ccncc1` (stereo not given), the Percent Effect in experiment [1] is 5.49%; in experiment [2], -35%.
Regarding `Cc1cc(CN(C)C(=O)NC2CCCN(c3ncccn3)C2)no1` (stereo not given), the Percent Effect in experiment [1] is -1.17%; in experiment [2], 33.3%.
`Cc1cnn(CC2CCCN2Cc2nccn2C)c1` (stereo not given): the values for the Percent Effect in experiment [1] and in experiment [2] were 5.22% and 7.58%, respectively.
The corresponding values for `c1ccc(Cn2cncn2)c(CNCC2CNc3ccnn3C2)c1` (stereo not given) are 0.425% and -35.2%.
For `O=C(c1ccsc1)N1CCc2c(COCc3ccncc3)cncc2C1`, the values for the Percent Effect in experiment [1] and in experiment [2] were -1.03% and -68.5%, respectively.
Consider `Cn1cc(CCC(=O)N2CCN(Cc3ccncc3)CC2)cn1`, for which the Percent Effect in experiment [1] is -1.76%; in experiment [2], 1.29%.
For `c1ccc2oc(NC3CCCN(Cc4noc(C5CC5)n4)C3)nc2c1` (stereo not given), the Percent Effect is -5.59% in experiment [1] and -6.82% in experiment [2].
As for `CO[C@H]1CCN(Cc2cnn(C)c2)[C@@H]2CN(Cc3cccnc3)C[C@H]12`, the Percent Effect in experiment [1] was 3.14%; in experiment [2], -40.9%.
The corresponding values for `COc1cc(N2CCCC(c3nccn3Cc3cscn3)C2)nc(N)n1` (stereo not given) are -2.33% and 14.5%.
Regarding `CCCS(=O)(=O)NCC1CCOc2ccccc2C1` (stereo not given), the Percent Effect was 0.416% in experiment [1] and -40% in experiment [2].
The corresponding values for `COc1ccc(C2CC(=O)Nc3c2nc2n3CCCC2)cc1OC` (stereo not given) are 0.342% and 0.28%.
Consider `O=C1C(NS(=O)(=O)c2cc(F)cc(F)c2)CCN1Cc1ccccc1` (stereo not given), for which the Percent Effect in experiment [1] is -5.71%; in experiment [2] it was 3.9%.
The corresponding values for `Cc1cccc2[nH]c(C3CCN(C(=O)c4ccnn4C)CC3)nc12` are -0.0892% and -69.6%.
The corresponding values for `CNC(=O)c1cnc(/C=C/c2cc(OC)c(OC)c(OC)c2)s1` are -0.971% and -44.8%.
On to `CCc1noc(C)c1C(=O)N(C)Cc1ncc(C)c(OC)c1C`, for which the Percent Effect is -1.73% in experiment [1] and 16.8% in experiment [2].
For `Cc1nc(C(=O)N2CCc3c(nc(-c4ccncc4)[nH]c3=O)C2)cs1` the same measures were 0.783% and 13.5%.

These data come from ChEMBL document CHEMBL3988442, “University of Dundee, Small-Polar-MMV Screening Library” (2021).
